Data as given in PubChem BioAssay (NCATS).
Records with an inconclusive call do not appear. Entries that show only a call come without a potency. A number with no mark means an inactive call. Active and inactive are the calls of the source. Unless noted, the call rests on the fitted dose curve; in most records, active means well fitted curve in the direction sought with a large enough effect; inconclusive means small, poorly fitted or top-dose-only effect, or another doubt; inactive means no such curve, though single readings can be large; an effect the other way counts as inactive or inconclusive.

Experiments:
[1] = Primary qHTS for inhibitors of La Crosse Virus (LACV) - induced cell death in SH-SY5Y cells (AID 1508616); conditions: SH-SY5Y LACV cytopathicity rescue, ATP luminescence, 6 d; series mostly up to 9.63 µM;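 further: top concentration of the series differs between compounds; higher means more rescue of cells from virus-induced death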
Method in brief: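 Readout was luminescence from ATPLite 1step added after a 6-day LACV infection (0.01 MOI) of SH-SY5Y cells that had received pin-transferred compound 24 hr after seeding.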

[2] = Primary qHTS for small molecule stabilizers of the endoplasmic reticulum resident proteome: Secreted ER Calcium Modulated Protein (SERCaMP) assay (AID 1508630); conditions: SH-SY5Y GLuc-SERCaMP (Gaussia luciferase released on ER calcium loss) secretion, thapsigargin, luminescence; series mostly up to 38.4 µM
Method in brief: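 GLuc-SERCaMP-expressing SH-SY5Y cells, pretreated 16 h with compound, are challenged with thapsigargin to empty ER calcium stores; after 4 h, coelenterazine is added directly to the medium and luminescence is imaged.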

[3] = target: Calcium and integrin-binding protein 1 (Homo sapiens) (UniProt Q99828); experiment: Validation qHTS for Identification of Calcium Integrin Binding protein 1 (CIB1) Competitor (AID 1508618); conditions: CIB1-GST / FITC-alphaIIb peptide fluorescence polarization; series mostly up to 114 µM; further: potency means the concentration at half of the fitted maximal effect
Chain of Calcium and integrin-binding protein 1 (Homo sapiens) (Q99828 whole entry, looked up): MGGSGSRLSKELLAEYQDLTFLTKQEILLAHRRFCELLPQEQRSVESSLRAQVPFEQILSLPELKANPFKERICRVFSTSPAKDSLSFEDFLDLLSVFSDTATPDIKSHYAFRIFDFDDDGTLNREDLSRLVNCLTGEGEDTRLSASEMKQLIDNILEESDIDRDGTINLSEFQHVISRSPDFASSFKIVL
Method in brief: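 Displacement of FITC-alphaIIb peptide (100 nM) from CIB1-GST (1 uM) is monitored by polarization in quantitative HTS format; buffer carries 5 mM CaCl2 and 125 mM NaCl at pH 7.4, incubations are at room temperature.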

[4] = target: Calcium and integrin-binding protein 1 (Homo sapiens) (UniProt Q99828); experiment: Primary qHTS for Identification of Calcium Integrin Binding Protein 1 (CIB1) Competitor (AID 1508620); conditions: CIB1-GST / FITC-alphaIIb peptide fluorescence polarization; series mostly up to 114 µM;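 further: GST tagged CIB1 binding a fluorescein labelled alphaIIb integrin peptide tracer; top concentration of the series differs between compounds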
Method in brief: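 CIB1-GST (1 uM final) and compound incubated 15 min at room temperature before adding FITC-alphaIIb peptide tracer (100 nM final). Competition for binding read by fluorescence polarization (ex 480, em 540) after another 15 min at room temperature.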

[5] = target: Cytochrome P450 2D6 (Homo sapiens) (UniProt P10635); experiment: Cytochrome P450 family 2 subfamily D member 6 (CYP2D6) small molecule antagonists: luciferase biochemical (cell-free) qHTS assay (AID 1645840; active means well fitted curve in the direction sought with a large enough effect in the repeat runs; an effect the other way counts as inactive or inconclusive; further: potency means the concentration at half of the fitted maximal effect; nearly all actives have a fitted effect of over 55% in size); conditions: P450-Glo CYP2D6 enzyme, luciferin luminescence, 1 h; series mostly up to 57.4 µM
Chain of Cytochrome P450 2D6 (Homo sapiens) (P10635 whole entry, looked up): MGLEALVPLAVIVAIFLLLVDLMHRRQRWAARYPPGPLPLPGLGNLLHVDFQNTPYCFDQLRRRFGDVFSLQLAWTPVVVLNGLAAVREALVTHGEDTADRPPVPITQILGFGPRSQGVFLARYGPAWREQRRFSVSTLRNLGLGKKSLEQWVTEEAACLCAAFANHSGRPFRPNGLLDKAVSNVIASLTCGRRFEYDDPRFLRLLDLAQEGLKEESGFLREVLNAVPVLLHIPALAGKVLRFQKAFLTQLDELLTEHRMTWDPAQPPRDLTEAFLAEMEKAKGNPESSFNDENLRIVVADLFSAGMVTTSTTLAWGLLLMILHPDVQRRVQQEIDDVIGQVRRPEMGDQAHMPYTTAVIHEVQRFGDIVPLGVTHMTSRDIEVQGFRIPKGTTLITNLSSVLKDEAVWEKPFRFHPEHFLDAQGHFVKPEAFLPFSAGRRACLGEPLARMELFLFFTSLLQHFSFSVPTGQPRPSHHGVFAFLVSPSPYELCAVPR
Method in brief: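 P450-Glo luminescent screen: recombinant CYP2D6 enzyme–proluciferin substrate mix preincubated with compound 10 min at room temperature, then NADPH regeneration added for 1 h at room temperature. Detection reagent added for 20 min; luciferin light read as relative luminescence units.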

Papain (Carica papaya) = Papain (Carica papaya) (UniProt P00784); experiment: Primary qHTS assay for inhibitors of the protease papain (AID 1645873); conditions: papain Z-FR-AMC cleavage, AMC fluorescence; series mostly up to 49.8 µM;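 further: papain turnover of Z-FR-AMC read as the AMC fluorescence gain over 10 min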
Chain of Papain (Carica papaya) (P00784 whole entry, looked up, the tested form may be a part): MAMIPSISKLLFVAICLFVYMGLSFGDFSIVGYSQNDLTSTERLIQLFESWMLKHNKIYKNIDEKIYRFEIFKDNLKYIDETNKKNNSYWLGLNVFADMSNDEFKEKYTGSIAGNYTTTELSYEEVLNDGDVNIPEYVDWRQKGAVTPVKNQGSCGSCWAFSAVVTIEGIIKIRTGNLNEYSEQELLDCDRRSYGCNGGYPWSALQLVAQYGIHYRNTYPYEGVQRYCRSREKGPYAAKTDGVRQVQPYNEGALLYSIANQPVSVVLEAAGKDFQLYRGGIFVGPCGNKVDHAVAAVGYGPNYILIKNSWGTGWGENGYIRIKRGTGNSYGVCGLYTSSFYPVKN

[6] = Primary qHTS for inhibitors of nuclear receptor binding SET domain protein 2 (NSD2) in an isogenic RCH-ACV NSD2 p.E1099K mutant (9B) (AID 1645876); conditions: RCH-ACV (leukaemia line) NSD2 E1099K (9B) viability, CellTiter-Glo, 72 h; series mostly up to 44.9 µM; further: nearly all actives have a fitted effect of over 70% in size
[7] = Counterscreen qHTS for small molecule stabilizers of the endoplasmic reticulum resident proteome: GLuc-NoTag assay (AID 1508627); conditions: Gaussia luciferase NoTag secretion counterscreen, luminescence, thapsigargin 100 nM for final 4 h; series mostly up to 76.4 µM;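 further: SH-SY5Y cells given compound then 100 nM thapsigargin to empty ER calcium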
Method in brief: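 Luminescence of Gaussia luciferase secreted into the medium (coelenterazine, 0.07x final, unlysed cells) was the read-out. Human SH-SY5Y neuroblastoma cells constitutively secreting untagged GLuc received compound for 19 h, then 100 nM thapsigargin for 4 h.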

[8] = Cell Viability qHTS for small molecule stabilizers of the endoplasmic reticulum resident proteome (AID 1508629); conditions: cell viability counter-screen, 100 nM thapsigargin for final 4 h;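 further: human SH-SY5Y neuroblastoma cells carrying the GLuc-SERCaMP reporter; compound exposure about 46 h in total before the viability read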

With `COc1cc(CC(C)N)c(OC)cc1I` (stereo unspecified) the Potency [1] was “inactive” and the outcome [2] was “inactive”.

For `NC(Cc1cc(O)c(O)cc1O)C(=O)O` (stereo unspecified), the Potency [3] was 35.5 µM (active).

For `CN1CCC[C@@H]1Cc1c[nH]c2ccc(Nc3ncccc3[N+](=O)[O-])cc12`, the Potency [3] was “inactive”, the Potency [4] was “inactive” and the Potency [5] was 3.01 µM (active). The Potency (Papain (Carica papaya)) was “inactive” and the Potency [6] was “inactive”.

For `O=C(O)c1cc[c]([Hg][Cl])cc1`, the Potency [1] was “inactive”, the outcome [7] was “inactive” and the outcome [2] was “inactive”.

For `NC(=O)c1cc(N2CC2)c([N+](=O)[O-])cc1[N+](=O)[O-]`, the Potency [3] was “inactive”, the outcome [2] was “inactive” and the Potency (Papain (Carica papaya)) was “inactive”.

With `CCOC(=O)c1ncn2c1[C@@H]1CCCN1C(=O)c1cc(OC)ccc1-2` the Potency [3] was “inactive”, the outcome [2] was “inactive” and the Potency (Papain (Carica papaya)) was “inactive”.

For `C[C@H](N)CN1CCc2ccc(Br)cc21`, the Potency [3] was “inactive”, the outcome [7] was “inactive” and the max response [8] was -3.5%. The Potency (Papain (Carica papaya)) was “inactive”.

In the case of `C[C@H](NC(=O)Cc1cc(F)cc(F)c1)C(=O)N[C@@H]1N=C(c2ccccc2)c2ccccc2N(C)C1=O`, the Potency [4] is reported as “inactive”.

With `CCn1cnc2c(Nc3cccc(Cl)c3)nc(N[C@@H]3CCCC[C@@H]3N)nc21` the Potency [3] was “inactive”, the outcome [2] was “inactive” and the Potency (Papain (Carica papaya)) was “inactive”.

With `C[C@]12CC[C@@H](O)C[C@H]1CC[C@@H]1[C@@H]2CC[C@]2(C)C(=O)CC[C@@H]12` the Potency [4] was “inactive”.
